Columns and labels:
Details in all cases: concentration: 1 μM, replicates: in singlicate; n = 1
[1] = system: CSNK1G1
[2] = system: CSNK1G2
[3] = system: CSNK1G3
[4] = system: CSNK2A1
[5] = system: CSNK2A2
[6] = system: T1, CTK
T1 construct: gene MATK

[7] = system: DAPK1
[8] = system: DAPK2
[9] = system: DAPK3
[10] = system: T2, DCAMKL1
T2 construct: gene DCLK1
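Note: KINOMEscan kinase panel screen.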

Row | SMILES | %Inh [1] | %Inh [2] | %Inh [3] | %Inh [4] | %Inh [5] | %Inh [6] | %Inh [7] | %Inh [8] | %Inh [9] | %Inh [10]
1 | COc1cc(Nc2nccc(-c3c(-c4cccc(NC(=O)c5c(F)cccc5F)c4)nn4ncccc34)n2)cc(OC)c1OC [GSK327238] | 16% | 0% | 20% | 0% | 4% | 14% | 0% | 0% | 0% | 12%
2 | COCCOCCOc1cc2ncc3c4ccc(C#N)cc4[nH]c3c2cc1OC | 0% | 24% | 17% | 75% | 95.3% | 0% | 0% | 7% | 15% | 20%
3 | c1ccc(-c2n[nH]cc2Nc2ccnc3ccccc23)nc1 [GW694077] | 100% | 1% | 12% | 54% | 68% | 0% | 23% | 60% | 66% | 23%
4 | COc1cccc(-c2ccc3c(NC(=O)C4CC4)n[nH]c3n2)c1 [SB-710903] | 0% | 0% | 10% | 0% | 79% | 0% | 0% | 0% | 13% | 21%
5 | c1ccc(-c2cnc3nccnn23)cc1 [AH20685] | 0% | 5% | 0% | 0% | 0% | 0% | 0% | 0% | 0% | 0%
6 | c1ccc(Oc2ccc(Nc3ccnc4cc(-c5ccc(CNCCN6CCOCC6)o5)ccc34)cc2)nc1 [GW567145] | 2% | 0% | 13% | 0% | 18% | 0% | 0% | 2% | 18% | 20%
7 | Cc1ccc(S(=O)(=O)Nc2ccc(Nc3nccc(Nc4cccc5[nH]ncc45)n3)cc2)cc1 [GSK581271] | 0% | 0% | 7% | 0% | 0% | 0% | 0% | 0% | 5% | 12%
8 | Cn1cc(-c2ccc3c(c2)CCN3C(=O)Cc2cccc(Cl)c2)c2c(N)ncnc21 [GSK2606590] | 31% | 0% | 29% | 8% | 30% | 0% | 1% | 5% | 0% | 12%
9 | Nc1ncc(-c2cccnc2)c2scc(-c3ccc4c(c3)CCN4C(=O)Cc3ccccc3)c12 [GSK683281] | 32% | 9% | 58% | 77% | 28% | 9% | 0% | 0% | 27% | 20%
10 | O=c1[nH]cc(-c2ccc(N3CCOCC3)cc2)c2sc(-c3cn[nH]c3)cc12 [GSK2276055] | 43% | 43% | 63% | 64% | 79% | 0% | 37% | 19% | 23% | 12%
11 | CC(C)(C)c1ccc2nccc(Nc3cccc(O)c3)c2c1 [GW856795] | 36% | 0% | 0% | 0% | 0% | 0% | 16% | 0% | 0% | 14%
12 | CN1CCN(CCCNc2nccc(-c3c(-c4ccc(F)cc4)nn4cc(C(F)(F)F)ccc34)n2)CC1 [GW621581] | 0% | 0% | 16% | 0% | 0% | 0% | 0% | 0% | 100% | 0%
13 | COc1cc(Nc2nccc(N3CCC(NC(=O)c4cc5ccccc5s4)C3)n2)cc(OC)c1OC (centres unmarked) [GSK1379760] | 9% | 13% | 8% | 27% | 0% | 0% | 54% | 20% | 1% | 13%
14 | COC(=O)Nc1nc2ccc(Oc3ccc(NC(=O)Nc4cc(C(F)(F)F)ccc4F)cc3)cc2n1C.Cl [GW692089] | 6% | 0% | 12% | 0% | 1% | 0% | 0% | 0% | 0% | 6%
15 | CCn1c(-c2nonc2N)nc2c(C#CC(C)(C)O)nc(OC[C@H](N)c3ccccc3)cc21 [GSK943949] | 0% | 0% | 17% | 0% | 30% | 11% | 0% | 3% | 18% | 12%
16 | COc1ccc(Nc2nccc(N3CCC(NC(=O)Nc4cccc(OC)c4)C3)n2)cc1 (centres unmarked) [GSK1379742] | 13% | 0% | 20% | 6% | 0% | 0% | 0% | 0% | 0% | 0%
17 | O=C(Nc1ccccc1F)NC1CCN(c2ccnc(Nc3ccc(F)cc3)n2)CC1 [GSK1379800] | 3% | 0% | 12% | 0% | 0% | 0% | 0% | 0% | 20% | 0%
18 | CCCCc1nn2ncccc2c1-c1ccnc(Nc2ccc(N3CCN(C)CC3)cc2)n1 [GW684941] | 0% | 0% | 0% | 0% | 7% | 13% | 0% | 0% | 17% | 17%
19 | CC(C)c1nc(-c2cccc(NS(=O)(=O)c3c(F)cccc3F)c2F)c(-c2ccnc(Nc3ccc(N4CCOCC4)nc3)n2)s1 [GSK2008607] | 21% | 0% | 6% | 7% | 32% | 55% | 2% | 1% | 34% | 57%
20 | Clc1ccc(-c2nn3ncccc3c2-c2ccnc(Nc3ccc4c(c3)OCCO4)n2)cc1 [GW829116] | 0% | 42% | 23% | 0% | 8% | 36% | 0% | 0% | 0% | 7%
21 | Oc1cc(Nc2ccnc3cc(I)ccc23)ccc1F [GW552771] | 0% | 0% | 0% | 23% | 0% | 6% | 0% | 0% | 30% | 0%
22 | CN1CCN(Cc2cccc(-c3ccc4c(Nc5ccc(Oc6ccccc6)cc5)ccnc4c3)c2)CC1 [GW578342] | 18% | 1% | 2% | 0% | 0% | 0% | 100% | 6% | 25% | 13%
23 | COc1cc2c(cc1OCCN1CCNCC1)ncc1c3ccc(C#N)cc3[nH]c21 | 0% | 0% | 4% | 63% | 92.4% | 15% | 14% | 4% | 4% | 38%
